Shown are actives, neighbours in structure and some others; about 4.2% of the full set was active somewhere.
ssDAF12 agonist = S. stercoralis DAF-12 activation, primary screen. HEK293 ssDAF-12/GRIP1 lit1-tk-luc reporter, luminescence; % of 3 µM dafachronic acid response. activation, % at 6.8 µM. 370,000 tested, 1% active. AID 652126;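 active = activation above the mean over all tested compounds plus 3 SD, cut at about 0.9% in these data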
esBAF inh = SWI/SNF esBAF complex inhibition; mouse ES cells, Bmi1-luciferase knock-in reporter, 24 h; 100% = twice the neutral-well signal; reporter increase, % at 12.5 µM; 350,000 tested, 2% active; AID 602393; in the data active = activation above about 40%;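 note: a rise in the Bmi1 reporter signal indicates esBAF inhibition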
Wnt bcat act = activators of Wnt/beta-catenin signaling; Wnt/beta-catenin reporter cell assay, activator, plate reader; activation, % at 9.35 µM; 300,000 tested, 1.2% active; in the data active = activation above about 30%, passing the limit was not always enough
hcDAF12 agonist = H. contortus DAF-12 activation, primary screen; HEK293 hcDAF-12 lit1-tk-luc reporter, luminescence; 0% DMSO, 100% Δ7-dafachronic acid; activation, % at 6.8 µM; 370,000 tested, 1.4% active; AID 652067;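 active = activation above the mean of all tested compounds plus 3 SD, cut at about 5.5% in these data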
hgDAF-12 ag = activates the H. glycines DAF-12 receptor ligand-binding domain. AID 687014. HEK293 GAL4-hgDAF12 UAS-luciferase reporter, agonist luminescence; normalized to butyrate control. activation, % at 6.8 µM. 370,000 tested, 1.8% active;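 active = activation above a cutoff set at the mean of all screened compounds plus 3 SD, cut at about 10% in these data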
DAX1 inh = DAX1 (NR0B1) inhibition, primary screen; HEK293T StAR-luciferase reporter, SF-1/DAX-1 repression relief; inhibition, % at 6.8 µM; 370,000 tested, 1.1% active; AID 652010;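 active = inhibition above the mean over all tested compounds plus 3 SD, cut at about 3.6% in these data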;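 note: higher inhibition means more luminescence from relief of DAX-1 repression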
hgDAF12 conf = hgDAF-12 agonism, confirmation assay | 3,300 tested, 80% active | shares compounds with hgDAF-12 ag | AID 743050 | HEK293 GAL4-hgDAF12 luciferase reporter, agonist mode; percent of butyrate response | activation, % at 6.8 µM;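 active = mean activation over triplicate wells above the hit cutoff derived from the earlier primary screen, cut at about 11% in these data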
LXRb DAF12 ctr = LXR-beta agonism as DAF-12 counter-screen; shares compounds with hgDAF-12 ag; HEK293 Gal4-LXR luciferase reporter, 24 h; activation, % at 6.8 µM; 3,300 tested, under 10 active; AID 743051;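 active = mean activation of the triplicate above a set limit carried over from the primary screen, none filed active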
Target sequence (P55055 whole entry, looked up, the tested form may be a part): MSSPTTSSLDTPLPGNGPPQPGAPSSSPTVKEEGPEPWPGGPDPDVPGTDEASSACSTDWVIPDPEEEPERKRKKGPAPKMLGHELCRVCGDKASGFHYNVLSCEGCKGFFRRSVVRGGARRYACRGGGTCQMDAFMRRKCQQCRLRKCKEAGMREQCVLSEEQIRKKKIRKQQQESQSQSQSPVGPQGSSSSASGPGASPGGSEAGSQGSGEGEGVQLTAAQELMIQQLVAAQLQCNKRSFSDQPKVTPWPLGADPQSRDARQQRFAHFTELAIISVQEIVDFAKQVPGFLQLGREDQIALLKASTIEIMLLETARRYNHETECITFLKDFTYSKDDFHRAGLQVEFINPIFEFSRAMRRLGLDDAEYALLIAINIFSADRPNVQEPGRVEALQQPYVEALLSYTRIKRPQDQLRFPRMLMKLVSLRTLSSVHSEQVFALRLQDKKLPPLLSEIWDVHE
Numbers stand for hits.

Results for Cc1cccc(-n2ncc3c(N(C)Cc4ccccc4)ncnc32)c1 ?
ssDAF12 agonist: inactive; esBAF inh: 53; Wnt bcat act: inconclusive; hcDAF12 agonist: inactive; hgDAF-12 ag: 15; DAX1 inh: 4.0; hgDAF12 conf: 14; LXRb DAF12 ctr: inactive

What do the screens show for `CC(Cc1ccccc1)NC(=O)/C=C/c1ccc([N+](=O)[O-])cc1` (stereo unspecified)?
ssDAF12 agonist: inactive; hcDAF12 agonist: inactive; hgDAF-12 ag: inactive; DAX1 inh: inactive

What do the screens show for `COc1ccc(-c2cc(=O)c3c(O)cc(O)cc3o2)cc1`?
ssDAF12 agonist: inactive; esBAF inh: inactive; Wnt bcat act: 63.8; hcDAF12 agonist: inactive; hgDAF-12 ag: 13.3; DAX1 inh: 4.1; hgDAF12 conf: 14.7; LXRb DAF12 ctr: inactive

How did COc1cccc(CNC(=O)c2cccc(NC(=O)C3=C(C)OCCS3)c2)c1 do in these assays?
ssDAF12 agonist: inactive; esBAF inh: inactive; Wnt bcat act: inactive; hcDAF12 agonist: inactive; hgDAF-12 ag: inactive; DAX1 inh: inactive

Results for COc1cc(-c2cc(=O)c3c(O)cc(O)cc3o2)cc(OC)c1OC ?
ssDAF12 agonist: inactive; esBAF inh: inactive; Wnt bcat act: inactive; hcDAF12 agonist: inactive; hgDAF-12 ag: inactive; DAX1 inh: inactive

Results for Fc1cccc(/C=N/Nc2nc3ccccc3[nH]2)c1 ?
ssDAF12 agonist: inactive; Wnt bcat act: inactive; hcDAF12 agonist: inactive; hgDAF-12 ag: inactive; DAX1 inh: inactive

Results for O=C(c1cc(-c2ccc(Cl)cc2)on1)N1CCCCCC1 ?
ssDAF12 agonist: inactive; esBAF inh: inactive; Wnt bcat act: inactive; hcDAF12 agonist: inactive; hgDAF-12 ag: inactive; DAX1 inh: inactive

What do the screens show for `COc1ccc(-c2cc(=O)c3cc(O)ccc3o2)cc1`?
ssDAF12 agonist: inactive; esBAF inh: inactive; Wnt bcat act: inactive; hcDAF12 agonist: inactive; hgDAF-12 ag: 24.3; DAX1 inh: inactive; hgDAF12 conf: 17.2; LXRb DAF12 ctr: inactive

How did COC(=O)c1ccc(COn2nnc3ccccc32)cc1 do in these assays?
ssDAF12 agonist: inactive; esBAF inh: inactive; Wnt bcat act: inactive; hcDAF12 agonist: inactive; hgDAF-12 ag: 17; DAX1 inh: inactive; hgDAF12 conf: 14; LXRb DAF12 ctr: inactive

What do the screens show for `O=S(=O)(N[C@@H]1CC[C@H](CCn2cc(C3(O)CCCC3)nn2)O[C@H]1CO)c1ccccc1`?
esBAF inh: inactive

Results for O=C(N=C1SCC(=O)N1c1ccccc1Cl)c1ccccc1 ?
ssDAF12 agonist: inactive; Wnt bcat act: inactive; hcDAF12 agonist: inactive; hgDAF-12 ag: 16.6; DAX1 inh: inactive; hgDAF12 conf: inactive; LXRb DAF12 ctr: inactive

Results for COc1ccc(/C=N/NC(=O)c2sccc2C)c2ccccc12 ?
ssDAF12 agonist: inactive; Wnt bcat act: inactive; hcDAF12 agonist: inactive; hgDAF-12 ag: 15; DAX1 inh: inactive; hgDAF12 conf: inactive; LXRb DAF12 ctr: inactive

What do the screens show for `Cc1nn(-c2ccccc2)c(Cl)c1/C=N/NC(=O)c1ccccc1F`?
ssDAF12 agonist: inactive; Wnt bcat act: inconclusive; hcDAF12 agonist: inactive; hgDAF-12 ag: inactive; DAX1 inh: inactive

How did O=c1c2ccccc2nnn1CSc1nnc(COc2ccc(Cl)cc2)n1Cc1ccco1 do in these assays?
ssDAF12 agonist: inactive; esBAF inh: inactive; hcDAF12 agonist: inactive; hgDAF-12 ag: inactive; DAX1 inh: inactive

How did Cc1ccc(C(=O)NCCc2c[nH]c3ccccc23)c(C)c1 do in these assays?
ssDAF12 agonist: inactive; esBAF inh: 70.7; Wnt bcat act: inactive; hcDAF12 agonist: inactive; hgDAF-12 ag: 14.7; DAX1 inh: inactive; hgDAF12 conf: 12.4; LXRb DAF12 ctr: inactive

Results for Fc1ccc(-c2nnn(Cc3nc4ccccc4s3)n2)cc1 ?
ssDAF12 agonist: inactive; esBAF inh: inactive; hcDAF12 agonist: inactive; hgDAF-12 ag: inactive; DAX1 inh: inactive

Results for Cc1occc1C(=O)N/N=C/c1cccnc1 ?
ssDAF12 agonist: inactive; esBAF inh: inactive; Wnt bcat act: inactive; hcDAF12 agonist: inactive; hgDAF-12 ag: inactive; DAX1 inh: inactive

Results for O=C(C=Cc1ccc2c(c1)OCO2)c1ccccc1 ?
ssDAF12 agonist: inactive; esBAF inh: 50; Wnt bcat act: inactive; hcDAF12 agonist: inactive; hgDAF-12 ag: 13; DAX1 inh: inactive; hgDAF12 conf: 11; LXRb DAF12 ctr: inactive

How did Nc1c(C(=O)N2CCOCC2)sc2nc3c(cc12)CCC3 do in these assays?
ssDAF12 agonist: inactive; Wnt bcat act: inactive; hcDAF12 agonist: inactive; hgDAF-12 ag: 15.9; DAX1 inh: inactive; hgDAF12 conf: 12.8; LXRb DAF12 ctr: inactive

How did CCOC(=O)c1sc(NC(=O)c2ccco2)nc1-c1ccccc1 do in these assays?
ssDAF12 agonist: inactive; esBAF inh: inactive; Wnt bcat act: inactive; hcDAF12 agonist: inactive; hgDAF-12 ag: inactive; DAX1 inh: inactive

Results for C[C@H](CO)N1C[C@H](C)[C@H](CN(C)Cc2ccc(C(=O)O)cc2)Oc2ccc(NC(=O)C3CCCCC3)cc2CC1=O ?
esBAF inh: inactive

How did O=Cc1c(OCc2ccccc2)ccc2ccccc12 do in these assays?
ssDAF12 agonist: 0.9; esBAF inh: 100; Wnt bcat act: inactive; hcDAF12 agonist: inactive; hgDAF-12 ag: 14; DAX1 inh: inactive; hgDAF12 conf: inactive; LXRb DAF12 ctr: inactive

Results for CN(CC(=O)Nc1ccc(F)cc1)C(=O)CN1C(=O)NC2(CCCCC2)C1=O ?
ssDAF12 agonist: inactive; esBAF inh: inactive; Wnt bcat act: inactive; hcDAF12 agonist: inactive; hgDAF-12 ag: inactive; DAX1 inh: inactive

How did CCCc1nnc(-c2ccc(OC)cc2)o1 do in these assays?
ssDAF12 agonist: inactive; Wnt bcat act: inactive; hcDAF12 agonist: inactive; hgDAF-12 ag: inactive; DAX1 inh: inactive

How did CCNC(=O)C[C@@H]1CC[C@H]2[C@H](COc3ccc(NC(=O)c4ccccc4)cc3C(=O)N2C)O1 do in these assays?
esBAF inh: inactive

Results for O=C(N/N=C/C1CC=CCC1)c1ccc(Cl)cc1O (stereo unspecified) ?
ssDAF12 agonist: 1.1; Wnt bcat act: inactive; hcDAF12 agonist: inactive; hgDAF-12 ag: 16; DAX1 inh: inactive; hgDAF12 conf: inactive; LXRb DAF12 ctr: inactive

How did Cc1cccc(NNC(N)=S)c1 do in these assays?
ssDAF12 agonist: inactive; Wnt bcat act: inactive; hcDAF12 agonist: inactive; hgDAF-12 ag: inactive; DAX1 inh: inactive

Results for O=C(Nc1ccccc1)Nc1ccc2c(c1)[C@H]1C[C@H](CC(=O)N3CCOCC3)O[C@@H](CO)[C@H]1O2 ?
esBAF inh: inactive
